This passage reports Potency and outcome results from PubChem BioAssay (Tox21).

SMILES strings stand for the structures. Values joined by “and” are separate entries in the source; they are usually repeats but may differ in a detail not shown here. Equal values may be shown once. Results filed as inconclusive are left out. Where a structure was tested more than once in an assay, its records may differ in their call. Active and inactive are the calls of the source. Unless noted, calls come from the whole dose curve; as a rule, active = well fitted curve in the direction sought with a large enough effect in the repeat runs; inconclusive = weak or mixed curves; inactive = no such curve, though single readings can be large; an effect the other way counts as inactive or inconclusive.

The nature of assay [1]: qHTS assay for small molecule agonists of the p53 signaling pathway (AID 651631; calls by dose curve; note: nearly all actives have a fitted effect of over 15% in size; note: potency is the fitted concentration of half-maximal effect). The method, boiled down: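 Stably transfected HCT-116 cells (beta-lactamase behind p53 response elements) get compounds after a 5 h settling period; 16 h later at 37 °C, FRET substrate is loaded and fluorescence read after 2 h.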
For orientation: In qHTS, concentration-response curves come from the screen itself.

Assay [2] is described as follows: qHTS assay for small molecules that induce genotoxicity in human embryonic kidney cells expressing luciferase-tagged ATAD5 (AID 651632). Note: nearly all actives have a fitted effect of over 15% in size. The method, boiled down:
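HEK293T cells carrying a luciferase reporter tagged to ATAD5 were exposed to compound or DMSO vehicle for 16 hr at 37C, 5% CO2. Amplite was added, and after 30 min at room temperature luciferase activity was read as a marker of ATAD5 induction.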

A short description of assay [3]: qHTS assay for small molecule agonists of the p53 signaling pathway - cell viability (AID 651633; calls by dose curve;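 note: p53RE-bla HCT reporter cells with a stable beta-lactamase p53 reporter; series mostly up to about 83 µM; nearly all actives have a fitted effect of over 30% in size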). The method, boiled down:
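Viability counter-read: CellTiter-Glo luminescence (30 min, room temperature) in the same p53RE-bla plates. These plates had been exposed to compounds for 16 h at 37 C.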

Assay [4] can be described thus: qHTS assay for small molecules that induce genotoxicity in human embryonic kidney cells expressing luciferase-tagged ATAD5 - cell viability (AID 651634; calls by dose curve; note: nearly all actives have a fitted effect of over 25% in size). An outline of the steps:
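HEK293T cells expressing luciferase-tagged ATAD5 were exposed to compound or DMSO for 15.5 hr at 37C, 5% CO2. Viability was then read as live-cell protease activity by CellTiter-Fluor fluorescence after 30 min at 37C.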

A short description of assay [5]: qHTS assay for small molecule disruptors of the mitochondrial membrane potential - cell viability (AID 720634; calls by dose curve;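 note: human HepG2 liver cancer cells; series mostly up to about 83 µM; nearly all actives have a fitted effect of over 20% in size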). The method, boiled down:
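HepG2 cells seeded overnight at 37 C, then exposed to compound or DMSO for 1 hr at 37 C, 5% CO2. m-MPI dye added, then CellTiter-Glo for 30 min at room temperature; viability read as ATP luminescence.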

A short description of assay [6]: qHTS assay for small molecule disruptors of the mitochondrial membrane potential (AID 720635). Note: potency is the fitted concentration of half-maximal effect. An outline of the steps: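 Mitochondrial membrane potential tracked with Mito-MPS dye, red aggregates (ex 540/em 590 nm) against green monomers (ex 490/em 535 nm). Compound treatment 1 hr at 37C, dye 30 min in HepG2.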
A short description of assay [7]: qHTS assay to test for compound auto fluorescence at 590 nm (red) in HepG2 cells (AID 720674). Note: potency is the fitted concentration of half-maximal effect. An outline of the steps:
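We screened compounds on adherent HepG2 cells, incubating them for an hour at 37 C in 5% CO2 before reading emission at 590 nm under 540 nm excitation; values reflect equivalence to Rose Bengal sodium fluorescence.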

A short description of assay [8]: qHTS assay to test for compound auto fluorescence at 535 nm (green) in HepG2 cells (AID 720675).
The nature of assay [9]: qHTS assay to test for compound auto fluorescence at 460 nm (blue) in HEK293 cells (AID 720678). The method, boiled down:
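HEK293, 2,000 cells/well, 10% dialyzed FBS; attach 4-5 hr 37C; pin compound or DMSO; o/n 37C/5% CO2; fluorescence 405/460 nm; triamterene-equivalent units.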

Assay [10] in a line: qHTS assay to test for compound auto fluorescence at 590 nm (red) in HEK293 cells (AID 720679). Note: potency is the fitted concentration of half-maximal effect. The method, boiled down: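 Intensity at 540nm excitation and 590nm emission is reported as Rose Bengal sodium-equivalent autofluorescence. Measurements followed overnight exposure (37C, 5% CO2) of HEK293 cells, 2,000 per well, to 23 nL compound.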
% is set by controls: 0 for no effect and ±100 for the full control effect; tags give direction and shape of the fitted curve or compound fluorescence and quenching.

As for `CC(C)[N+](C)(CCOC(=O)C1c2ccccc2Oc2ccccc21)C(C)C`, the Potency entry in assay [1], in [2], in assay [3], in assay [4], in assay [5] and in [6] was “inactive” in each case. Besides, the Potency result in assay [7], in [8] and in assay [10] was “inactive” in each case. In assay [9], the molecule was called inactive.
Consider `c1ccc2ncccc2c1`, for which the Potency result in assay [1], in [2], in assay [3], in assay [4], in [5] and in [7] was “inactive” throughout. Further, the Potency result in [8] and in [10] was “inactive” throughout. The outcome in assay [9] was inactive.
Consider `COc1ccc(C(=O)c2ccccc2O)c(O)c1`, for which the Potency entry in [1], in assay [2], in assay [3], in [4], in assay [5] and in assay [7] was “inactive” in each case. Besides, the Potency entry in assay [8] and in assay [10] was “inactive” each time. For the same molecule, the Potency in assay [6] was 8.04 µM (active) and 8.61 µM (active). The molecule was classed as inactive in assay [9].
Turning to `O=S1(=O)CCCO1`, the Potency entry in assay [1], in assay [2], in assay [3], in assay [5], in assay [7] and in [8] was “inactive” throughout. Also, in assay [10], the Potency entry was “inactive”. Moreover, the result in assay [9] was inactive.
On to `Brc1nc2ccccc2s1`, for which the Potency result in assay [1], in assay [2], in [3], in assay [4], in [5] and in assay [7] was “inactive” each time. The Potency result in assay [10] was “inactive”. Also, the molecule was called inactive in assay [9].
For `CC(=O)Nc1ccc2c(c1)Cc1cc(NC(C)=O)ccc1-2`, the Potency entry in assay [1], in [2], in [3], in assay [4], in assay [5] and in assay [6] was “inactive” throughout. The Potency result in [7], in [8] and in assay [10] was “inactive” in each case. Moreover, the outcome in assay [9] was inactive.
Turning to `Nc1ccc2c(O)cc(S(=O)(=O)O)cc2c1`, the Potency in [1] was 4.86 µM (active) and 2.43 µM (active). For the same molecule, the Potency result in assay [2], in [3], in assay [4], in assay [5], in assay [7] and in assay [8] was “inactive” throughout. Also, the Potency entry in assay [10] was “inactive”. The call in [9] was inactive.
In the case of `O=C1OC2(c3ccccc31)c1cc(I)c(O)c(I)c1Oc1c2cc(I)c(O)c1I`, the Potency entry in assay [1], in assay [2], in assay [3] and in [5] was “inactive” in each case. For the same molecule, the Potency in [7] was 11.2 µM (active) and 20 µM (active) and 17.8 µM (active); in assay [10] it was 17.8 µM [fluorescent] (active) [middle of 4 runs]. In assay [9], the molecule was called inactive.
Turning to `OC[C@@H](O)[C@@H](O[C@@H]1O[C@H](CO)[C@H](O)[C@H](O)[C@H]1O)[C@H](O)[C@@H](O)CO`, the Potency result in assay [1], in [2], in [3], in assay [5], in assay [6] and in assay [7] was “inactive” throughout. In addition, the Potency result in assay [8] and in assay [10] was “inactive” throughout. Moreover, the outcome in assay [9] was inactive.
Take `O=C(CCCN1CCC(O)(c2ccc(Cl)cc2)CC1)c1ccc(F)cc1`: the Potency result in assay [1], in assay [3], in assay [5], in assay [7], in [8] and in [10] was “inactive” each time. In assay [9], the molecule was classed as inactive.
Turning to `CC(C)=CCO`, the Potency entry in [1], in assay [2], in assay [3], in assay [4], in assay [5] and in assay [7] was “inactive” in each case. The Potency entry in [10] is “inactive”. The molecule was classed as inactive in assay [9].
For `COC(=O)CC(=O)OC`, the Potency entry in assay [1], in assay [2], in [3], in [4], in [5] and in assay [7] was “inactive” each time. Also, the Potency result in assay [8] and in assay [10] was “inactive” throughout. The molecule was called inactive in assay [9].
Regarding `CNC[C@H](O)c1ccc(O)c(O)c1`, the Potency result in [1], in assay [2], in assay [3], in assay [4], in assay [5] and in assay [6] was “inactive” throughout. Also, the Potency entry in assay [7], in [8] and in [10] was “inactive” throughout. In [9], the molecule was called inactive.
With `CC(C)(Oc1ccc(Cl)cc1)C(=O)O`, the Potency entry in assay [1], in assay [2], in assay [3], in assay [4], in [5] and in [6] was “inactive” in each case. The Potency entry in assay [7] and in assay [10] was “inactive” each time. The outcome in [9] was inactive.
As for `CCCCCCCCCCCCCO`, the Potency result in assay [1], in assay [2], in assay [3], in assay [4], in assay [5] and in assay [7] was “inactive” in each case. Further, the Potency result in assay [10] is “inactive”. Moreover, the outcome in assay [9] was inactive.
As to `CCCCCCCC/C=C\CCCCCCCC(=O)O`, the Potency result in assay [2], in assay [3], in assay [5], in [6], in assay [7] and in [8] was “inactive” each time. Further, the Potency result in [10] is “inactive”. Besides, the result in [9] was inactive.
For the molecule `Cc1ccc(N)c([N+](=O)[O-])c1`, the Potency result in assay [2], in [3], in [5], in assay [7], in [8] and in assay [10] was “inactive” in each case. The Potency in assay [6] is 54.5 µM (active). Besides, the result in [9] was inactive.
Turning to `COc1ccc2nc(N)sc2c1`, the Potency entry in [2], in assay [5], in assay [6], in assay [7], in assay [8] and in [10] was “inactive” each time. In addition, the outcome in assay [9] was inactive.
Consider `Cc1ccc(S(=O)(=O)O)cc1C`, for which the Potency entry in [2], in [3], in [5], in [6], in assay [7] and in assay [10] was “inactive” each time. The molecule was called inactive in [9].
With `CCc1cccc2c3c([nH]c12)C(CC)(CC(=O)O)OCC3` (stereo unspecified), the Potency result in assay [2], in [3], in assay [5], in assay [7], in assay [8] and in assay [10] was “inactive” in each case. In assay [9], the call was inactive.
Turning to `CC1(C)O[C@@H]2C[C@H]3[C@@H]4C[C@H](F)C5=CC(=O)C=C[C@]5(C)[C@@]4(F)[C@@H](O)C[C@]3(C)[C@]2(C(=O)CO)O1`, the Potency entry in assay [2], in assay [5], in [7], in [8] and in [10] was “inactive” in each case. Also, in assay [9], the result was inactive.
For `[Na+]`, the Potency result in assay [2], in assay [3], in assay [5], in [7], in assay [8] and in assay [10] was “inactive” in each case. In addition, the result in assay [9] was inactive.
`Cc1ccc(/C(=C\CN2CCCC2)c2ccccn2)cc1`: the Potency result in [3], in assay [5], in [6], in assay [7], in assay [8] and in assay [10] was “inactive” throughout. In addition, the call in assay [9] was inactive.
Consider `Nc1cc(Cl)c(N)c(Cl)c1`, for which the Potency entry in [2], in assay [3], in assay [5], in assay [7] and in [10] was “inactive” throughout. For the same molecule, in assay [9], the call was inactive.
Consider `NCCS(=O)(=O)O`, for which the Potency entry in assay [2], in assay [3], in assay [5], in assay [7] and in assay [10] was “inactive” throughout. In addition, the Potency entry in [6] was “inactive and 7.13 µM (active)”. The call in [9] was inactive.
Turning to `C=C[C@H]1CN2CC[C@H]1C[C@H]2[C@H](O)c1ccnc2ccc(OC)cc12`, the Potency entry in assay [2], in assay [5], in assay [7] and in assay [10] was “inactive” each time. In addition, the molecule was classed as inactive in assay [9].
